DT40 TDP1 CPT: qHTS for Inhibitors of human tyrosyl-DNA phosphodiesterase 1 (TDP1): qHTS in cells in presence of CPT; chicken DT40 Tdp1-/-;hTDP1 cells + 20 nM CPT, ATP luminescence, 48 h; Potency, µM (doses to about 46.2 µM), for the others: top-dose activity change, negative = growth inhibition, most hits filed as inhibitors; actives 12% (n = 420,000); note: potency is the fitted concentration of half-maximal effect; nearly all actives have a fitted effect of over 55% in size
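Cell growth measured by CellTiter-Glo luminescence after a minimum 48 h, 37 C compound exposure with 20 nM CPT in Tdp1-knockout DT40 cells stably expressing hTDP1, seeded 400/well; qHTS titration format.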
IL1B secr inh: qHTS for Inhibitors of Inflammasome Signaling: IL-1-beta AlphaLISA Primary Screen | THP-1 LPS/ATP IL-1B secretion, AlphaLISA, 16 h; stronger effect = lower value | activity change, % at 57.5 µM | actives 4.7% (n = 360,000) | AID 743279, 2014; in the data active = activity change below about -50%; inconclusive = mostly about -30% to -49%
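Secreted IL-1B measured by AlphaLISA bead assay after 16 h compound exposure of THP-1 cells; compounds (final up to 57.5 uM) added 1 h before LPS (250 ng/mL) and ATP (1.25 mM) stimulation; lower signal means less secretion.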
Six1-Eya2 blk: qHTS Assay for Inhibitors of the Six1/Eya2 Interaction; Homeobox protein SIX1 (Homo sapiens) + Protein phosphatase EYA2 (Homo sapiens), …; AlphaScreen GST-Six1/His-Eya2 binding, biochemical; stronger effect = lower value; activity change, % (test concentration not listed); actives 0.56% (n = 360,000); AID 651725, 2012; in the data active = activity change below about -65%; inconclusive = mostly about -30% to -63%
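Homogeneous AlphaScreen proximity assay pairing GST-Six1 with His-tagged Eya2 (added as 5X mix: 250 nM and 500 nM) in 50 mM Tris pH 8.0, 300 mM NaCl, 1 mM TCEP. Glutathione donor and nickel acceptor beads; 1 h, 37 °C, dark.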
CtBP-E1A inh: qHTS Assay for Inhibitors of the CtBP/E1A Interaction | CtBP / adenovirus E1A interaction (AlphaScreen) | AlphaScreen GST-E1A/His-CtBP binding, 1536-well; stronger effect = lower value | activity change, % (test concentration not listed) | actives 0.49% (n = 340,000) | AID 651724, 2012; in the data active = activity change below about -65%; inconclusive = mostly about -30% to -63%
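Homogeneous bead-based format: GST-tagged E1A captured on glutathione donor beads, His-tagged CtBP on nickel acceptor beads; compounds precede bead addition by 2 h at 37 °C.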
TDP1 inh: qHTS Assay for Inhibitors of Tyrosyl-DNA Phosphodiesterase (TDP1). Tyrosyl-DNA phosphodiesterase 1 (Homo sapiens), Q9NUW8. recombinant TDP1, AlphaScreen DNA substrate cleavage. Potency, µM (titrated, usually from 130 µM), for inactives: top-dose activity change, negative = inhibition, actives largely listed as inhibitors. actives 0.28% (n = 350,000). AID 485290, 2010; note: potency is the fitted concentration of half-maximal effect; nearly all actives have a fitted effect of over 40% in size
Target sequence (Q9NUW8 whole entry, looked up): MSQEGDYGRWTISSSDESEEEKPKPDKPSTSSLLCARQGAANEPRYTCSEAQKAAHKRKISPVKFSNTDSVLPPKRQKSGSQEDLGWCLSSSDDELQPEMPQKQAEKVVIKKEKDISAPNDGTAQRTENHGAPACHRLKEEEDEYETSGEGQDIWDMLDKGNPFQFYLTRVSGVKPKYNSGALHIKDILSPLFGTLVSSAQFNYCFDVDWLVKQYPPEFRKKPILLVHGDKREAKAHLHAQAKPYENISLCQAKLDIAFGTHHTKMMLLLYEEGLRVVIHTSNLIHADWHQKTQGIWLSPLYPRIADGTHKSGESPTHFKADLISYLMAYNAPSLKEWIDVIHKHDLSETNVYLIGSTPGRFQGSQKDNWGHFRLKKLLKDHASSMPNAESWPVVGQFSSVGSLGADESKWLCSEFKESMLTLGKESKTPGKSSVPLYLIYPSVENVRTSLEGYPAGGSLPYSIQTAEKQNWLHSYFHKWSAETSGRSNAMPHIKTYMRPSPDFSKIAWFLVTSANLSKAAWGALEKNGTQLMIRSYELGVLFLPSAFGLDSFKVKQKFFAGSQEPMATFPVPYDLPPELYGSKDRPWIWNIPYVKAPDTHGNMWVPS
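E. coli-derived human Tdp1, 1 nM final. Cpd preinc 15 min RT; substrate 15 nM final, 5 min RT; AS bead mix 10 ug/ml final, 10 min RT. Signal loss = tyrosine-FITC cleavage. No-enzyme wells = max signal.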
DT40 TDP1 no CPT: qHTS for Inhibitors of human tyrosyl-DNA phosphodiesterase 1 (TDP1): qHTS in cells in absence of CPT; DT40 Tdp1-/- hTDP1 cells, no CPT, ATP luminescence, 48 h; Potency, µM (doses to about 46.2 µM), for inactives: top-dose activity change, negative = growth inhibition, most hits filed as inhibitors; actives 15% (n = 420,000); note: potency is the fitted concentration of half-maximal effect; nearly all actives have a fitted effect of over 55% in size
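Chicken DT40 Tdp1-/- cells complemented with human TDP1, screened without camptothecin (DMSO vehicle only), 400 cells/well. Compounds pin-transferred, cells incubated at 37 °C for at least 48 hr. Growth read as ATP-dependent luminescence (CellTiter-Glo, 30 min at RT).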
* marks the source's active call; other numbers are inactive results; ? = inconclusive; . = not tested or not shown; ! = not confirmed by another sample; [ ] = dose if it differs, or a comment. This is a sample that favours compounds with a hit; in the whole collection about 18% have one here. Unless noted, calls come from the whole dose curve; as a rule, active = well fitted curve in the direction sought with a large enough effect; inconclusive = small, poorly fitted or top-dose-only effect, or another doubt; inactive = no such curve, though single readings can be large; an effect the other way counts as inactive or inconclusive. % is set by controls: 0 for no effect and ±100 for the full control effect.

SMILES	DT40 TDP1 CPT	IL1B secr inh	Six1-Eya2 blk	CtBP-E1A inh	TDP1 inh	DT40 TDP1 no CPT
CCOC(=O)C1(CCc2ccccc2)CCN(C(=O)c2ccoc2)CC1	-9%	0	0	1	.	?
CCNC(=S)N/N=C1\C(=O)c2cccc3cccc1c23	11%	14	-11	-15	7%	-15%
Cc1ccccc1N(CC(=O)NCC1CCCO1)C(=O)CNS(=O)(=O)c1ccc(F)cc1 (stereo not drawn)	1%	-12	-1	0	10%	-11%
COc1ccc(CNC(=O)CN2C(=O)NC3(CCCCCC3)C2=O)cc1	8%	19	-1	9	-1%	12%
CC(=O)O[C@H]1CC[C@@]2(C)C(=CC[C@H]3[C@@H]4CC[C@H](C5(C)OCCO5)[C@@]4(C)CC[C@@H]32)C1	13%	20	2	.	0%	-2%
CN1CCC(=O)N([C@H](CSc2ccccc2)c2ccccc2)CC1	?	4	-5	-14	.	18µM*!
CCc1cccc(-n2nnc(-c3nsc(NC(=O)c4cccs4)n3)c2C)c1	?	.	.	.	3%	?
Cc1cc2c(cc1C)CSC(c1ccccc1OC(=O)C(C)C)SC2	?	10	-2	3	3%	11µM*
C=CCNc1nc(NCCCN2CCCC2=O)c2sc(-c3ccccc3)cc2n1	18µM*	.	-20	?	.	21µM*
CCCS(=O)(=O)NCc1ccc2c(c1)cc(C)n2C	-24%	-69*	-1	52	4%	-24%
O=C(Nc1ccccc1)c1ccc(CSc2ccccn2)cc1	?	-12	-2	13	0%	?
CCOC(=O)c1ccc(-c2ccc(-c3cc(=O)oc4cc(OC)c(OC)c(OC)c34)cc2)cc1	18µM*	6	1	4	0%[56.1 µM]	18µM*
CCC(C)(C)C1CCC2(CC1)NC(=O)N(CC(=O)N(C)Cc1ccc(OC(F)F)cc1)C2=O (stereo not drawn)	-97%	-4	9	5	0%	7.3µM*
Cc1ccc2cccc(Oc3ncnc4scc(-c5ccccc5)c34)c2n1	?	0	-11	-8	5%	?
COc1cc(C(=S)N2CCCC2)cc(OC)c1OS(=O)(=O)c1ccc(NC(C)=O)cc1	?	-5	-21	-12	2%	?
Cc1ccc(S(=O)(=O)N2CCN(C(=O)c3cccc(-n4cccc4)c3)CC2)cc1	16µM*	-8	-15	20	-21%	?
CC(=O)OCCn1c(=O)c2cc3c(=O)n(CCOC(C)=O)c(=O)c3cc2c1=O	?	11	5	4	6%	?
CC(Nc1cccc(C(=O)NC2CC2)c1)c1nnc(-c2ccccc2)o1 (stereo not drawn)	-19%	-10	0	0	1%	-25%
Cc1ccc(SCCN2CCN(CCc3ccccc3)CCC2=O)cc1	16µM*	-1	-6	-15	9%	16µM*
COc1ccc(CC(=O)Nc2nc(-c3cccnc3)cs2)cc1	?	17	7	-6	0%	26µM*
O=c1[nH]cc(NCCNc2ncc(C(F)(F)F)cc2Cl)c(=O)[nH]1	-2%	-11	-1	.	0%	6%

Screening data: PubChem BioAssay, National Center for Advancing Translational Sciences (NCATS)
